Data as given in PubChem BioAssay AID924 (National Center for Advancing Translational Sciences (NCATS), 2007).
“And” between values parts separate entries of the source, which are not always exact repeats. Equal entries are not always repeated. About 1,200 (0.92%) of roughly 130,000 compounds were called active. Not shown: some 3% with an inconclusive outcome. The call rests on the fitted dose curve; in most records, active means well fitted cell-killing curve with a large enough effect; inconclusive means small, poorly fitted or top-dose-only effect; inactive means no such curve, though single readings can be large or run the other way. The list comes from a sample in which actives are over-represented; it also holds similar structures and randomly drawn compounds.

test: qHTS Screen for Compounds that Selectively Target Cancer Cells with p53 Mutations: Cytotoxicity of p53ts Cells at the Permissive Temperature; settings: H1299-p53A138V at 32C, ATP luminescence viability, 24 h; series mostly up to 46.1 µM; activity change, negative = cytotoxicity: at the top concentration; further: nearly all actives have a fitted effect of over 55% in size;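 on activity change, negative = cytotoxicity: 0% = DMSO and -100% = full killing by reference compound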
From the text: NIH Chemical Genomics Center [NCGC] NIH Molecular Libraries Screening Centers Network [MLSCN] MLSCN Grant: 1 X01 MH079844-01 Assay Submitter (PI): Dr. SUN, YI, University of Michigan NCGC Assay Overview: Synthetic Lethal Screen for Compounds to Kill Cancer Cells with p53 Mutation. Tumor suppressor gene p53 serves as a major cellular barrier against tumorigenesis. […] The goal of this screening is to identify small molecule probes that selectively kill cancer cells with mutations in p53. This screening was carried out using two lines of H1299 lung cancer cells. The H1299-p53 A138V line express a temperature sensitive p53 mutant (p53ts) in which the mutant p53 protein (A138V) is in the mutant confirmation when grown at 39C (the nonpermissive temperature) and in the wild type conformation when grown at 32C (the permissive temperature). A H1299-neo line (p53 null) grown at both 39C and 32C were used as counter-screens to filter out false positive associated with temperature shifting. The small molecular compounds that selectively target mutant p53-containing cancer cells were selected as candidate probes for further study. A cytotoxicity assay based on the measurement of ATP contents in cells was used in this screen. Concentration-responses of all the compounds in the library collection were determined in qHTS using the cell lines and temperature conditions as above.
NCGC Assay Protocol Summary: Both the H1299-p53A138V and H1299-neo cell lines were provided by Dr.Yi Sun, a PI at the University Michigan. The cells were maintained and cultured at 37C. The resuspended frozen cells were used to plate the cells in the 1536-well assay plates at a density of 600 cells per well in 5 ul medium. The assay plates with the cells were incubated at 37C for 16 to 30 hours before the experiments. The library compounds in DMSO solution were added to the cells in assay plates and incubated 24 hours at 39C (for mutant p53 conformation) or 32C (for normal p53 conformation as control). An ATP_lite assay kit (PerkinElmer) was used to determine the cell viability. Tomaxifen (100uM) was used as the positive control for cell killing. Data were normalized to the controls for basal activity (DMSO only) and 100% killing (100uM tamoxifen). AC50 values were determined from concentration-response data modeled with the standard Hill equation. P53 assay protocol: 1. Reagent; 5 uL H1299-p53A138V or H1299-neo cell cells/well 2. Time; overnight; 37C incubation 3. Compounds; 23 nL; 5.9 nM to 46 uM 4. Controls; 23 nL; Tamoxifen 100 uM 5. Time; 24 hr; 37C incubation 6. Reagent; 3 uL; ATP_Lite reagent 7. Time; 20 min; Room Temperature 8. Detection; Luminescence; Viewlux plate reader Keywords: p53, synthetic lethal, cancer, cell viability, cytotoxicity, H1299 cell line, luminescence, MLSMR, MLSCN, NIH Roadmap, qHTS, NCGC
Potency means the concentration at half of the fitted maximal effect.

Row | SMILES | activity change, negative = cytotoxicity | Potency
1 | Cn1c(=O)c(C(=O)Nc2ncccn2)c(O)c2ccccc21 |  | 12.6 µM (active)
2 | CCOC(=O)c1cc(-c2ccccc2)n(CCC(=O)Nc2ccccc2CC)c1C | 7.84% (inactive) | 
3 | Cc1cc(C)c2c(n1)nn1c(N3CCOCC3)cc(C)nc21 | 10.3% (inactive) | 
4 | CCc1ccc(NC(=O)c2cc(S(=O)(=O)N3CCCC(C)C3)cn2C)cc1 (stereo not drawn) | -1.68% (inactive) | 
5 | O=C(Nc1ncccn1)c1cccs1 | -9.12% (inactive) | 
6 | O=C(O)c1ccc(NC(=O)c2cccs2)cc1 | -6.14% (inactive) | 
7 | CCc1ccccc1NC(=O)c1cccs1 | 10.4% (inactive) | 
8 | Cc1ccc2oc(C(=O)Nc3ccc(S(=O)(=O)N4CCCCCC4)cc3)cc(=O)c2c1 | -1.14% (inactive) | 
9 | CC1CCCN(c2nc3c(S(=O)(=O)c4ccc(C(C)C)cc4)nnn3c3ccsc23)C1 (stereo not drawn) | 6.56% (inactive) | 
10 | CCOc1ccc(C(=O)/C=C/c2cn(CC(O)CN3CCCCCC3)c3ccccc23)cc1 (stereo not drawn) | -24.6% (inactive) | 
11 | COc1ccc(-c2nnc(SCC(=O)Nc3ccc(C(C)C)cc3)nc2-c2ccc(OC)c(OC)c2)cc1OC | 19.3% (inactive) | 
12 | Cc1ccccc1-n1c(C)cc(/C=C2\NC(=O)NC2=O)c1C |  | 15.8 µM (active)
13 | CCOc1ccc(C(=O)Nc2ccc3nc4c(c(Nc5ccccc5OC)c3c2)CCCC4)cc1 | -14.2% (inactive) | 
14 | O=C(Cn1c(=O)sc2ccccc21)Nc1nc2c(s1)CCCC2 | -2.62% (inactive) | 
15 | Cc1nc2ccccc2n1C(=O)N1CCOCC1 | -6.66% (inactive) | 
16 | COc1ccc(-c2cc(-c3nc(-c4cc(OC)c(OC)c(OC)c4)no3)[nH]n2)c(OC)c1 | -4.57% (inactive) | 
17 | COc1ccc(CNC(=O)CC2Oc3ccc(C)cc3NC2=O)cc1 (stereo not drawn) | 9.45% (inactive) | 
18 | COc1ccc(/C=C/NC(=O)Cc2ccc(OC)c(OC)c2)cc1 | -5.23% [at 9.22 µM] (inactive) and 5.05% [at 9.22 µM] (inactive) | 
19 | COc1ccc(-c2nc(-c3ccccc3)no2)c(OC)c1 |  | 5.01 µM (active)
20 | NC(=O)c1ccccc1NC(=O)c1ccccc1F | -1.7% (inactive) | 
21 | CCOC(=O)c1cc2c(=O)n3ccccc3nc2n(CC2CCCO2)c1=NC(=O)c1ccccc1Br (stereo not drawn) | 3.37% (inactive) | 

Row | SMILES | activity change, negative = cytotoxicity | Potency
22 | CCOc1cc(C(=O)Nc2ncccn2)cc(OCC)c1OCC | -3.26% (inactive) | 
23 | CCOC(=O)c1nnn(CC(=O)NC(=O)Nc2ccccc2F)c1C(=O)OCC | -0.4% (inactive) | 
24 | Cc1ccc(Cl)cc1NC(=O)Cc1ccc(-n2c(C)nc3cccnc32)cc1 | -1.95% (inactive) | 
25 | CCn1c(=O)c2cc(C(=O)NCCc3ccc(Cl)cc3)sc2c2ccccc21 | 4.45% (inactive) | 
26 | O=C1N(Cc2ccccc2)c2ccc(Cl)cc2C1(O)c1c[nH]c2ccccc12 (stereo not drawn) | 4.69% (inactive) | 
27 | CCc1ccc2oc(-c3ccc(C)c(NC(=O)/C=C/c4ccco4)c3)nc2c1 | -25.8% (inactive) | 
28 | O=C(NCc1ccc(F)cc1)c1ccc(Cn2c(SCc3ccc(F)cc3)nc3cccnc32)cc1 | -25.6% (inactive) | 
29 | CC(C)c1ccc(NC(=O)CN(C)S(=O)(=O)c2ccc3c(c2)c(=O)n(C)c(=O)n3C)cc1 | -1.91% (inactive) | 
30 | COc1cccc(N2CC(NC(=O)/C=C\c3ccccc3)CC2=O)c1 (stereo not drawn) | -6.84% (inactive) | 
31 | Cc1ccc(NC(=O)CSc2nc3c([nH]c4ccccc43)c(=O)n2-c2ccccc2)c(C)c1 | -0.407% (inactive) | 
32 | O=C(NCc1ccc2c(c1)CCN2C(=O)c1ccccc1)Nc1cc(F)ccc1F | 3.25% (inactive) | 
33 | COc1ccc(-c2cc3ccc(OCc4nn[nH]n4)cc3oc2=O)cc1 |  | 10 µM (active)
34 | Cc1ccc(NC(=O)c2cccc(N(C)C)c2)cc1NC(=O)c1ccc(O)cc1 |  | 12.6 µM (active)
35 | COc1cccc(CNC(=O)CSc2c3c(nc4cc(Cl)ccc24)CCCC3)c1 | 5.88% (inactive) | 
36 | Cc1ccccc1Nc1nn2c(=O)c3ccc(C(=O)NCCc4ccc(Cl)cc4)cc3nc2s1 |  | 15.8 µM (active)
37 | CCn1c(C)c(C)c2cc(C(=O)N3CCN(c4cccc(C)c4C)CC3)ccc21 | -5.04% (inactive) | 
38 | Cc1cc(=O)c2cc(C(=O)Nc3cccc(C)c3C)ccc2[nH]1 | 1.75% (inactive) | 
39 | c1ccc2[nH]c(NCCN3CCOCC3)nc2c1 | -0.862% (inactive) | 
40 | COc1cc(NC(=O)C2CCN(c3cnccn3)CC2)cc(OC)c1 | 4.51% (inactive) | 
41 | COC(=O)c1ccccc1NC(=O)Cn1c(=O)cc(C)c2c(C)nn(-c3cccc(Cl)c3C)c21 | 1.69% (inactive) | 
42 | CCc1ccc2oc(-c3ccc(NC(=O)c4cc5ccccc5o4)cc3)nc2c1 | -9.08% (inactive) | 

Row | SMILES | activity change, negative = cytotoxicity | Potency
43 | c1ccc(-c2noc(-c3cccs3)n2)nc1 |  | 12.6 µM (active)
44 | O=C(CSc1nnc(CNC(=O)c2ccccc2)n1-c1ccc(F)cc1)Nc1ccccc1F | 2.75% (inactive) | 
45 | COc1cccc(NC(=O)CSC2=Nc3ccccc3C3=NC(CC(=O)NC4CCCCC4)C(=O)N23)c1 (stereo not drawn) | -4.48% (inactive) | 
46 | COc1ccc(C(=O)Nc2nncs2)c(OC)c1 | -22% (inactive) | 
47 | O=C(NCCc1ccc(Cl)cc1)c1ccc2nc(CCc3ccccc3)oc2c1 | 0.682% (inactive) | 
48 | CCOc1ccc(C(=O)c2cn(Cc3ccccc3OC)c3ccc(F)cc3c2=O)cc1 | 10.8% (inactive) | 
49 | c1ccc(-c2nc(NCc3ccco3)c3ccccc3n2)cc1 | 1.53% (inactive) | 
50 | CCN(CCCCOC(=O)c1ccc(OC)c(OC)c1)C(C)Cc1ccc(OC)cc1 (stereo not drawn) | -4.52% (inactive) | 
51 | COc1ccc(-c2nc3sc(CCNS(=O)(=O)c4ccc(F)c(C)c4)c(C)n3n2)cc1 | -7.31% (inactive) | 
52 | Cn1c(=NC(=O)c2cnccn2)sc2ccccc21 |  | 15.8 µM (active)
53 | O=C(NC1CCCCC1)c1ccc(Cn2c(SCc3ccccc3)nc3cccnc32)cc1 | -24.1% (inactive) | 
54 | C=CC(=O)c1ccc2ccccc2c1 |  | 12.6 µM (active)
55 | Cc1c(CNC(C)c2ccccc2)c(C(=O)O)c(C)n1Cc1c(F)cccc1Cl (stereo not drawn) | 9.47% (inactive) | 
56 | NS(=O)(=O)c1ccc(CCNC(=O)CCCCCn2c(=O)[nH]c3ccccc3c2=O)cc1 | 5.53% (inactive) | 
57 | CCc1ccc2oc(-c3ccc(N)cc3)nc2c1 |  | 7.94 µM (active)
58 | COC(=O)c1sc(NC(=O)c2csc3c2CCCC3)nc1C | -10.1% (inactive) | 
59 | CC(C)(C)c1csc(NC2=NS(=O)(=O)c3ccccc32)n1 |  | 12.6 µM (active)
60 | CCC(=O)NC(=Nc1nc2ccccc2s1)NC(=O)CC |  | 15.8 µM (active)
61 | CC(=O)Nc1cccc(NC(=O)CSc2cn(CC(=O)N3CCCC3)c3ccccc23)c1 | -2.57% (inactive) | 
62 | COc1ccc(-c2noc(CSc3nnc(-c4ccccc4)n3-c3ccc(F)cc3)n2)c(OC)c1 | 24.7% (inactive) | 
63 | CC(C)(C)c1ccc(C(=O)NCC(c2ccc(Cl)cc2)N2CCOCC2)cc1 (stereo not drawn) | 16.9% (inactive) | 
